KB-3-1 cytotox: qHTS assay for MDR1-selective chemotherapeutics: Primary screen using the parental adenocarcinoma cell KB-3-1; KB-3-1 viability, CellTiter-Glo ATP luminescence, 72 h; Potency, µM (titrated, usually from 46.1 µM), hits mostly cytotoxic; 1.4% of 400,000 active; AID 1347075, 2019; also: nearly all actives have a fitted effect of over 60% in size
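Parental KB-3-1 viability, qHTS format: 72 h compound exposure, 37 °C; CellTiter-Glo; media-only wells and DMSO plates as controls; concentration-effect fits on corrected data.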
D3 ag: qHTS of D3 Dopamine Receptor Agonist: qHTS; D3R DiscoveRx beta-arrestin cells, luminescence, 90 min; max activation, %; 0.58% of 410,000 active; AID 652048, 2013; in the data active = max activation above about 30%
Target sequence (P35462 whole entry, looked up): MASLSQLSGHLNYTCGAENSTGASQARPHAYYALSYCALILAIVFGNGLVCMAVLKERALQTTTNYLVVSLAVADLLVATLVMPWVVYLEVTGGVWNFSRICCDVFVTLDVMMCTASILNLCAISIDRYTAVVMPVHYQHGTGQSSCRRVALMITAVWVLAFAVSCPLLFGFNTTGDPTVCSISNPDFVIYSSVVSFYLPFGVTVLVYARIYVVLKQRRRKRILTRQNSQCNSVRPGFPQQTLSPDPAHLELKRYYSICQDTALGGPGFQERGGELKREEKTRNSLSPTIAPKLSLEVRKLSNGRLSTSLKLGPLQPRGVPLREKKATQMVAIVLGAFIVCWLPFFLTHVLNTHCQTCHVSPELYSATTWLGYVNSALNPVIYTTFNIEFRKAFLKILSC
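Agonist-mode cell screen: cells plated at 1500/well and incubated overnight at 37 °C, then exposed to library compounds for 90 min at 37 °C. Detection reagent was added for 30–60 min at room temperature, and luminescence was read.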
SW480 rereplic: A quantitative high throughput screen for small molecules that induce DNA re-replication in SW480 colon adenocarcinoma cells. Potency, µM (series often up to 46.1 µM), actives largely listed as activators. SW480 DNA re-replication, Hoechst DNA content imaging, 48 h. 1.8% of 340,000 active. AID 624297, 2012; also: nearly all actives have a fitted effect of over 55% in size
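Image-based read-out: total Hoechst fluorescence of nuclei (405 nm excitation, 500-530 nm emission), with hits raising the fraction of high-intensity nuclei. SW480 colon cells incubated 48 hr with compounds at 37 C.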
KB-V1 cytotox: qHTS assay for MDR1-selective chemotherapeutics: Primary screen using the drug-selected MDR subline cells KB-V1. Potency, µM (titrated, usually from 46.1 µM), usual class: cytotoxic. 3.4% of 400,000 active. KB-V1 MDR cells viability, CellTiter-Glo, 72 h; also: nearly all actives have a fitted effect of over 60% in size
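Cells of the MDR subline KB-V1 are plated, dosed with compound at multiple concentrations, and incubated 72 h at 37 degrees C; CellTiter-Glo is then added and luminescence read after 10 min.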
DRD3 antagonist: qHTS of D3 Dopamine Receptor Antagonist: qHTS. D(3) dopamine receptor (Homo sapiens), P35462. 2.5% of 360,000 active. D3R cells, DiscoveRx beta-arrestin luminescence, antagonist mode; hits give low values. max response, negative = inhibition, %; in the data active = max response below about -50%; inconclusive = no clear call, values can overlap the other calls
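Cells plated overnight at 1500 cells/well, then exposed to library compounds with dopamine controls for 90 minutes at 37 degrees C. DiscoveRx reagent added for 30–60 minutes at room temperature; luminescence read, quantitative HTS format.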
MCF10A rerep: A quantitative high throughput screen for small molecules that induce DNA re-replication in MCF 10a normal breast cells | MCF 10A DNA re-replication, Hoechst nuclear intensity, 48 h | AID 624296, 2012 | 2.9% of 350,000 active | Potency, µM (doses to about 46.1 µM), most hits filed as activators; also: nearly all actives have a fitted effect of over 50% in size
A number is an active result; . = inactive; ? = inconclusive; / = no result given; [ ] = dose if it differs, or a comment. Compounds with a hit are over-represented: about 8.9% of the library has one in this group of screens. Unless noted, calls follow the shape of the dose curve; as a rule, active = well fitted curve in the direction sought with a large enough effect; inconclusive = small, poorly fitted or top-dose-only effect, or another doubt; inactive = no such curve, though single readings can be large; an effect the other way counts as inactive or inconclusive.

SMILES	KB-3-1 cytotox	D3 ag	SW480 rereplic	KB-V1 cytotox	DRD3 antagonist	MCF10A rerep
Cn1c(-c2ccccc2)c(/C=N/NC(=O)c2cccnc2)c2ccccc21	?	.	?	.	.	?
CC(=O)N1CCCc2cc(S(=O)(=O)N3CCC(C(=O)N(Cc4ccccc4)C(C)C)CC3)ccc21	.	.	/	.	/	/
CC/C(=N\NC(=O)CCC(=O)NCc1ccccc1)c1ccc(O)cc1	3.26µM	.	?	.	.	?
Cc1nc2c(C(=O)O)cnn2c(C)c1Cc1ccccc1	.	.	/	.	/	/
CCOC(=O)C1=C(SCC)c2cc3c(n2C1=O)CCCC3	.	.	.	.	-57	?
CCCCCCCCCCCCCCCCn1cc[n+](C)c1	4.11µM	.	?	.	.	20.6µM
COCCCNCCCCOc1ccc(OCc2ccccc2)cc1	.	.	.	.	.	?
O=C(N/N=C/c1ccccc1Cl)c1[nH]c2ccc(Br)cc2c1-c1ccccc1	?	.	?	5.8µM	.	?
COc1ccccc1S(=O)(=O)N(C)C[C@H]1Oc2cc(C#CCC3CCCC3)ccc2S(=O)(=O)N([C@H](C)CO)C[C@H]1C	.	.	/	.	.	/
Cc1cccc(C(=O)/C=C2/c3ccccc3CC(C)(C)N2C)c1	.	.	.	18µM	.	.
COc1ccc(CC2(CO)CCN(Cc3ccncc3)CC2)cc1	.	.	.	.	.	?
COc1ccc(C(=O)CSc2[nH]c(=O)cc(C(F)(F)F)c2C#N)cc1	?	.	?	.	.	18µM
Cc1ccc(O)c(C(=O)/C=C/c2ccc3c(c2)OCCCO3)c1	.	.	?	.	.	13µM
COc1ccccc1-c1cc(NC(=O)COc2ccccc2Cl)n(-c2ccccc2)n1	.	.	/	.	/	/
COC(=O)c1c(SCC(=O)Nc2cccc(C(F)(F)F)c2)[nH]c2ccccc2c1=O	?	.	/	?	/	/
COc1ccc([C@@H]2[C@@H]3C(=O)N(C(C)(C)C)C(=O)[C@@H]3[C@]3(Cc4ccc(Cl)cc4)C(=O)N(c4cccc(F)c4)C(=O)N23)cc1	.	.	.	.	?	.
O=C(/C=C/c1ccccc1)OCC(=O)N1CCCC1	.	.	.	.	.	.
COc1ccc(Cc2nnc(SCC(=O)c3ccc(OC)cc3)o2)cc1	.	.	.	.	.	6.51µM
Cc1nc2c(nc1C)C(=O)c1ccccc1C2=O	16µM	.	13µM	9.2µM	.	5.8µM
Cn1ccc2cc(S(=O)(=O)N3CCCN(C(=O)Nc4ccc(Br)cc4)CC3)ccc21	.	.	/	?	/	/
Cc1ccc(-n2c(SCC(=O)Nc3cccc(S(N)(=O)=O)c3)nc3ccccc32)cc1	15µM	44	.	.	.	16µM
O=C(NNc1nc2cc3c(cc2s1)OCCO3)c1ccc(F)cc1	?	.	.	?	.	0.26µM
O=[N+]([O-])c1cccc2ccc(/C=C/c3ccc(Cl)cc3)nc12	.	.	.	?	.	.
COc1ccc(-c2noc(CN(C(=O)c3ccc4c(c3)OCO4)C(C)C)n2)cc1	.	90.9	.	.	.	.
CCc1nn(-c2ccccc2)c2nc(-c3ccc(O)cc3)c3cc(OC)c(OC)cc3c12	.	.	/	?	/	/
SMILES	KB-3-1 cytotox	D3 ag	SW480 rereplic	KB-V1 cytotox	DRD3 antagonist	MCF10A rerep
CC1(C)O[C@H]2C[C@@H]3[C@H]4CCC5=CC(=O)C=C[C@]5(C)[C@@]4(F)[C@@H](O)C[C@]3(C)[C@]2(C(=O)CO)O1	/	/	.	/	/	.
C=CCn1cc(C(=O)NCCOC)c(=O)c2cc(S(=O)(=O)N(CC)CC)ccc21	.	.	.	.	.	.
CCOc1ccc(Cl)cc1C1=CC(=O)C[C@H](c2ccc(OC)cc2)C1	?	.	3.7µM	4.6µM	.	?
CCN(CC)C(=O)c1ccc2nc(-c3ccccc3)c(-c3ccccc3)nc2c1	?	.	.	4.11µM	.	.
C1COCCNCCOCCOCCN1	.	.	.[9.22 µM]	.	-92	.
N#Cc1nc(-c2ccc(OCc3ccc(Cl)cc3)cc2)oc1NCc1cccnc1	.	.	.	.	.	11µM
Cc1cc(C(=O)CN2C(=O)NC3(CCCCC3)C2=O)c(C)n1C	.	.	.[1.84 µM]	?	.	.
CCOC(=O)c1ccccc1NC(=O)c1ccccc1N(C)S(C)(=O)=O	.	.	.	18µM	.	.
CCOCCCNC(=S)NC1CC2CCC(C1)N2Cc1ccccc1 (stereo unspecified)	.	.	.	.	-62.2	.
COc1cc(/C=N/NC(=S)NCc2ccccc2)ccc1OCC#N	.	.	.	?	.	.
Cc1cccc(N2CCN(C(=O)CN3C(=O)COc4ccc(S(=O)(=O)N5CCCC5)cc43)CC2C)c1 (stereo unspecified)	?	.	/	?	/	/
Cn1c(-c2c(N)n(CCc3ccccc3)c3nc4ccccc4nc23)nc2ccccc21	?	46	8.2µM	15µM	.	?
O=c1c2c(-c3ccc(Cl)cc3)csc2nc2n1CCC2	.	.	.	18µM	.	.
CCN(CC)c1ccc(NC(=O)c2cnc3ccccn3c2=O)c(C)c1	.	.	.	3.7µM	.	?
O=c1cc(CSc2ccccc2)[nH]c(=S)[nH]1	.	.	.	.	-95	.
CCCCC[C@H]1CN(CCCC)C(=O)[C@@H]1CC(=O)NCc1ccccc1	.	33.6	.	.	.	.
O=C(c1cccnc1)N1N=C(c2cccs2)CC1c1ccc(F)cc1 (stereo unspecified)	.	.	.	?	.	.

Screening data as filed in PubChem.
